Test results taken from PubChem BioAssay AID1159580 (chemical genetic matrix, 2015).
About 2,000 (36%) of roughly 5,500 compounds were called active. Another 18% or so got no clear call; they are omitted. No stated cut-off is given here; in the data, active means normalized growth mostly below about 0.91 (no sharp cut-off); inconclusive means no clear call, values can overlap the other calls; inactive means mostly above about 0.92. This is one part of the list.

Assay: chemical genetic growth profiling, strain panel (AID 1159580);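 further: tested at 20 µM; growth read once vehicle control cultures reached saturation at 30 °C; 1 = growth at the plate median or of vehicle wells; lower values mean less growth of the strain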
Conditions: growth OD

Measured: normalized growth

O=C1C=CC(=O)c2c(O)cccc21
inactive: S. cerevisiae deletion strains, locus YJR043C, strain POL32, hits give low values 1.01 | S. cerevisiae deletion strains, locus YJR066W, strain TOR1, hits give low values 0.894 | S. cerevisiae deletion strains, locus YKL009W, strain mrt4, hits give low values 0.934 | S. cerevisiae deletion strains, locus YKL068W, hits give low values 0.982 | S. cerevisiae deletion strains, locus YKL085W, strain MDH1 (second series), hits give low values 0.97 | S. cerevisiae deletion strains, locus YKL085W, strain MDH1, hits give low values 0.97 | S. cerevisiae deletion strains, locus YKL160W, strain elf1, hits give low values 1 | S. cerevisiae deletion strains, locus YKL190W, strain CNB1, hits give low values 0.986 | S. cerevisiae deletion strains, locus YKR001C, strain vps1, hits give low values 0.938 | S. cerevisiae deletion strains, locus YKR026C, strain gcn3, hits give low values 0.983 | S. cerevisiae deletion strains, locus YKR091W, strain srl3, hits give low values 0.983 | S. cerevisiae deletion strains, locus YLL001W, strain dnm1, hits give low values 0.968 | S. cerevisiae deletion strains, locus YLL026W, hits give low values 1.01 | S. cerevisiae deletion strains, locus YLL041C, strain sdh2, hits give low values 1 | S. cerevisiae deletion strains, locus YLR027C, strain aat2, hits give low values 0.984 | S. cerevisiae deletion strains, locus YLR039C, strain RIC1, hits give low values 0.699 | S. cerevisiae deletion strains, locus YLR058C, strain SHM2, hits give low values 0.947 | S. cerevisiae deletion strains, locus YLR102C, strain apc9, hits give low values 0.989 | S. cerevisiae deletion strains, locus YLR113W, strain HOG1, hits give low values 0.922 | S. cerevisiae deletion strains, locus YLR221C, strain rsa3, hits give low values 0.947 | S. cerevisiae deletion strains, locus YLR258W, strain gsy2, hits give low values 0.979 | S. cerevisiae deletion strains, locus YLR262C, strain YPT6, hits give low values 0.731 | S. cerevisiae deletion strains, locus YLR268W, strain sec22, hits give low values 0.995 | S. cerevisiae deletion strains, locus YLR330W, strain CHS5, hits give low values 1 | S. cerevisiae deletion strains, locus YLR342W, strain FKS1 (second series), hits give low values 0.967 | S. cerevisiae deletion strains, locus YLR342W, strain FKS1, hits give low values 0.986 | S. cerevisiae deletion strains, locus YLR357W, strain rsc2, hits give low values 0.964 | S. cerevisiae deletion strains, locus YLR370C, strain arc18, hits give low values 0.979 | S. cerevisiae deletion strains, locus YLR384C, strain iki3, hits give low values 0.957 | S. cerevisiae deletion strains, locus YLR418C, strain cdc73, hits give low values 0.885 | S. cerevisiae deletion strains, locus YML016C, strain PPZ1, hits give low values 0.975 | S. cerevisiae deletion strains, locus YML032C, strain rad52, hits give low values 0.915 | S. cerevisiae deletion strains, locus YML120C, strain ndi1, hits give low values 0.987 | S. cerevisiae deletion strains, locus YML124C, strain tub3, hits give low values 0.993 | S. cerevisiae deletion strains, locus YMR058W, strain fet3, hits give low values 0.983 | S. cerevisiae deletion strains, locus YMR078C, strain ctf18, hits give low values 0.986 | S. cerevisiae deletion strains, locus YMR125W, strain sto1, hits give low values 0.991 | S. cerevisiae deletion strains, locus YMR129W, hits give low values 1.03 | S. cerevisiae deletion strains, locus YMR205C, strain PFK2, hits give low values 0.91 | S. cerevisiae deletion strains, locus YMR223W, strain ubp8, hits give low values 0.966 | S. cerevisiae deletion strains, locus YMR231W, strain pep5, hits give low values 0.975 | S. cerevisiae deletion strains, locus YMR307W, strain GAS1, hits give low values 0.944 | S. cerevisiae deletion strains, locus YNL067W, strain RPL9B, hits give low values 0.979 | S. cerevisiae deletion strains, locus YNL153C, strain GIM3, hits give low values 0.964 | S. cerevisiae deletion strains, locus YNL183C, strain NPR1, hits give low values 0.932 | S. cerevisiae deletion strains, locus YNL209W, strain ssb2, hits give low values 0.983 | S. cerevisiae deletion strains, locus YNL233W, strain BNI4, hits give low values 0.996 | S. cerevisiae deletion strains, locus YNL248C, strain rpa49, hits give low values 1.08 | S. cerevisiae deletion strains, locus YNL250W, strain rad50, hits give low values 0.987 | S. cerevisiae deletion strains, locus YNL271C, strain bni1, hits give low values 0.982 | S. cerevisiae deletion strains, locus YNL298W, strain CLA4, hits give low values 0.998 | S. cerevisiae deletion strains, locus YNL307C, strain MCK1, hits give low values 0.994 | S. cerevisiae deletion strains, locus YNL322C, strain KRE1 (second series), hits give low values 1.01 | S. cerevisiae deletion strains, locus YNR049C, strain mso1, hits give low values 0.993 | S. cerevisiae deletion strains, locus YNR052C, strain pop2, hits give low values 1.01 | S. cerevisiae deletion strains, locus YOL012C, strain htz1 1.06 | S. cerevisiae deletion strains, locus YOL147C, strain pex11, hits give low values 0.994 | S. cerevisiae deletion strains, locus YOR001W, strain rrp6, hits give low values 0.966 | S. cerevisiae deletion strains, locus YOR061W, strain CKA2, hits give low values 0.947 | S. cerevisiae deletion strains, locus YOR069W, strain VPS5, hits give low values 0.981 | S. cerevisiae deletion strains, locus YOR070C, strain gyp1, hits give low values 0.993 | S. cerevisiae deletion strains, locus YOR080W, strain dia2, hits give low values 0.971 | S. cerevisiae deletion strains, locus YOR083W, strain WHI5, hits give low values 0.99 | S. cerevisiae deletion strains, locus YOR106W, strain vam3, hits give low values 0.91 | S. cerevisiae deletion strains, locus YOR136W, strain idh2, hits give low values 0.993 | S. cerevisiae deletion strains, locus YOR144C, strain elg1, hits give low values 0.988 | S. cerevisiae deletion strains, locus YOR184W, strain ser1, hits give low values 0.984 | S. cerevisiae deletion strains, locus YOR231W, strain MKK1, hits give low values 0.964 | S. cerevisiae deletion strains, locus YOR265W, strain rbl2, hits give low values 0.966 | S. cerevisiae deletion strains, locus YOR290C, strain snf2, hits give low values 0.989 | S. cerevisiae deletion strains, locus YOR316C, strain cot1, hits give low values 0.99 | S. cerevisiae deletion strains, locus YPL051W, strain arl3, hits give low values 0.97 | S. cerevisiae deletion strains, locus YPL078C, strain atp4, hits give low values 0.974 | S. cerevisiae deletion strains, locus YPL106C, strain sse1, hits give low values 0.881 | S. cerevisiae deletion strains, locus YPL240C, strain hsp82, hits give low values 0.973 | S. cerevisiae deletion strains, locus YPL241C, strain CIN2, hits give low values 0.987 | S. cerevisiae deletion strains, locus YPL256C, strain CLN2, hits give low values 0.94 | S. cerevisiae deletion strains, locus YPR119W, strain clb2, hits give low values 0.992 | S. cerevisiae deletion strains, locus YPR141C, strain kar3, hits give low values 0.982 | S. cerevisiae deletion strains, locus YPR163C, strain tif3, hits give low values 1.01 | S. cerevisiae deletion strains, locus YPR167C, strain met16, hits give low values 1 | S. cerevisiae deletion strains, strain wtn01, hits give low values 1.04 | S. cerevisiae strains, strain wild type, hits give low values 0.987
active: S. cerevisiae deletion strains, locus YLR262C, strain YPT6 (second series), hits give low values 0.727 | S. cerevisiae deletion strains, locus YLR320W, strain mms22, hits give low values 0.851 | S. cerevisiae deletion strains, locus YNL071W, strain lat1, hits give low values 0.897 | S. cerevisiae deletion strains, locus YOR270C, strain vph1, hits give low values 0.775
